Rows were chosen to be rich in hits. Some 12% of all compounds tested hit in one or more screens of this group.
G9a block: inhibitors of human histone lysine methyltransferase G9a; Q96KQ7; AID 504332; G9a H3K9 monomethylation, AlphaScreen, 2 h; Potency, µM (titrated, usually from 102 µM), for the others: at the top dose activity, negative = inhibition, hits mostly inhibitors; actives 8.8% (n = 350,000); further: on the % scale 0 is the no-effect control and ±100 the full control effect; nearly all actives have a fitted effect of over 75% in size
Target sequence (Q96KQ7 913-1193 limits assumed): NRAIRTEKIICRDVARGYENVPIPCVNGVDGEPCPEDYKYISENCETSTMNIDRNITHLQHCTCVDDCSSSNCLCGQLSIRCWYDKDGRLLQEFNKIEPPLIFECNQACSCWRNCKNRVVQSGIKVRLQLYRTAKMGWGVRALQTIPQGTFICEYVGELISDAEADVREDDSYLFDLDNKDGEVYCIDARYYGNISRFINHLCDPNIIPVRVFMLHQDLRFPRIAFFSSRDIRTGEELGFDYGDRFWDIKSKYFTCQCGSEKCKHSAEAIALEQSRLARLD
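Using a bead-based AlphaScreen, monomethylated H3K9 product from 2 h room-temperature reactions (G9a 20 nM, peptide 500 nM, SAM 20 uM) was detected with 0.5 ug/mL rabbit anti-H3K9me1 antibody.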
Sfp PPTase inh: inhibitors of Bacillus subtilis Sfp phosphopantetheinyl transferase; Biochemical Sfp PPTase activity, qHTS; actives 3.5% (n = 310,000); Potency, µM, without a hit: largest response in the series, negative = inhibition, actives largely listed as inhibitors; AID 1490; Q9F4F7;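 further: the enzyme is Sfp with the accession as filed and its product quenches rhodamine fluorescence; 0% = enzyme reaction without inhibitor and -100% = no enzyme wells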
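Fluorescence-quenching assay with 15 nM Sfp, 5 uM rhodamine-CoA and 12.5 uM BHQ-2-labelled ybbR peptide in pH 7.6 Hepes/MgCl2 buffer. Enzyme was pre-incubated with compound for 15 min at room temperature. Rate was taken from the 30-min fluorescence change (525/598 nm).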
JMJD2A Tudor: blocks the human JMJD2A Tudor domain | O75164 | AlphaScreen JMJD2A-Tudor / H3K4me3 peptide binding | actives 4.4% (n = 390,000) | Potency, µM (top dose mostly 114 µM), for the others: at the highest dose activity change, negative = inhibition, actives largely listed as inhibitors; further: on the % scale 0 is the no-effect control and ±100 the full control effect; nearly all actives have a fitted effect of over 50% in size
HP1b binding inh: HP1-beta chromodomain-methylated histone interaction inhibition | P83916 | AlphaScreen HP1-beta / biotin-H3K9me3 peptide binding | Potency, µM (highest dose often 114 µM), for the others: at the highest dose activity change, negative = inhibition, usual class: inhibitors | AID 540317 | actives 0.56% (n = 390,000); further: nearly all actives have a fitted effect of over 70% in size
Target sequence (P83916 whole entry, looked up): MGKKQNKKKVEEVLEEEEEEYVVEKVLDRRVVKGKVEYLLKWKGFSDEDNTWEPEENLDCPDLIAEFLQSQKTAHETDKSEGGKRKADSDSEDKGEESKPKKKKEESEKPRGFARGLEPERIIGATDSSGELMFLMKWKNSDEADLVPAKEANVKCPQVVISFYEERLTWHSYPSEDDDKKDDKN
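Compound inhibition of the preformed complex between 50 nM HP1-beta and 50 nM biotinylated H3K9me3 peptide was read by AlphaScreen. Buffer was PBS pH 7.4 with 0.01% Tween-20. Incubations ran 30 min at room temperature, with 10 ug/mL donor/acceptor beads.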
BAZ2B block: inhibitors of human BAZ2B bromodomain. Q9UIF8. AlphaScreen BAZ2B-H3K14Ac peptide displacement. Potency, µM (top dose mostly 114 µM), for the others: at the highest dose activity change, negative = inhibition, actives largely listed as inhibitors. actives 4.4% (n = 360,000). AID 504333; further: on the % scale 0 is the no-effect control and ±100 the full control effect; nearly all actives have a fitted effect of over 60% in size
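Protein-peptide AlphaScreen: BAZ2B 50 nM, b-H3K14Ac 50 nM, 1x PBS pH 7.4 + 0.01% Tween-20. Preincubation 30 min RT; cpd 30 min RT (top 110 uM); beads 20 min RT, light-protected.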
* = called active by the depositor; ! = a repeat was not active; [ ] = dose if it differs, or a comment. The call rests on the fitted dose curve; in most records, active means well fitted curve in the direction sought with a large enough effect; inconclusive means small, poorly fitted or top-dose-only effect, or another doubt; inactive means no such curve, though single readings can be large; an effect the other way counts as inactive or inconclusive. Potency means the concentration at half of the fitted maximal effect.

Results for O=C(NC(=S)Nc1ccc2[nH]ncc2c1)c1ccccc1 ?
G9a block: inconclusive; Sfp PPTase inh: -2%; JMJD2A Tudor: inconclusive; HP1b binding inh: -16%; BAZ2B block: -33%

What do the screens show for `c1cc2c(cc1CN1CCN(C3CCCCCC3)CC1)OCO2`?
G9a block: 10µM*; Sfp PPTase inh: 56µM*; JMJD2A Tudor: 18µM*; HP1b binding inh: inconclusive; BAZ2B block: 18µM*

Results for COc1ccc(S(=O)(=O)NNC(=O)c2csc(-n3nc(C)cc3C(F)(F)F)n2)cc1OC ?
G9a block: 35µM*; Sfp PPTase inh: 14%; JMJD2A Tudor: -8%; HP1b binding inh: 12%; BAZ2B block: inconclusive

What do the screens show for `[O-][n+]1c2ccccc2c2n1CCN=C2c1ccc(Cl)cc1`?
G9a block: 10%[2.33 µM]; JMJD2A Tudor: -13%; HP1b binding inh: 41%; BAZ2B block: -4%

How did Cc1ccc(NC(=O)N2CCCc3ccccc32)cc1 do in these assays?
G9a block: 6%; Sfp PPTase inh: 14%; JMJD2A Tudor: -29%; HP1b binding inh: -21%; BAZ2B block: 8%

What do the screens show for `COC(=O)c1ccc(NC(=O)CN2CCN(S(=O)(=O)c3cc(Cl)ccc3OC)CC2)cc1`?
G9a block: 35µM*; Sfp PPTase inh: 1%; JMJD2A Tudor: -9%; HP1b binding inh: 22%; BAZ2B block: 3%

What do the screens show for `CCn1nnc2c(N3CCCC3)ncnc21`?
JMJD2A Tudor: -31%; HP1b binding inh: inconclusive

How did O=C(c1ccc(CSc2nc3ccncc3[nH]2)cc1)N1CCN(c2cccc(Cl)c2)CC1 do in these assays?
G9a block: 45µM*; Sfp PPTase inh: -4%; JMJD2A Tudor: inconclusive; HP1b binding inh: 13%; BAZ2B block: 35µM*

How did CCCCC1OC2(C)OC(=N)C1(C#N)C(C#N)(C#N)C2c1ccccc1 (configuration not stated) do in these assays?
G9a block: 45µM*; Sfp PPTase inh: 21%; JMJD2A Tudor: -15%; HP1b binding inh: 18%; BAZ2B block: 2%

What do the screens show for `Cc1ccc(S(=O)(=O)NCCCCC(NC(=O)OC(C)(C)C)C(=O)O)cc1` (configuration not stated) (tested in a mixture with another compound)?
G9a block: 5%[59 µM]; Sfp PPTase inh: 15%; JMJD2A Tudor: 1%; HP1b binding inh: 29%; BAZ2B block: 2%

What do the screens show for `O=C(Cn1c(NCCCO)nc2ccccc21)c1ccc(Cl)cc1`?
Sfp PPTase inh: -5%; JMJD2A Tudor: -17%; HP1b binding inh: 24%; BAZ2B block: 14%

What do the screens show for `N#C/C(=N\Nc1cccc2ccccc12)c1nnc2n1CCCCC2`?
G9a block: 1.8µM*; Sfp PPTase inh: inconclusive; JMJD2A Tudor: -35%; HP1b binding inh: 21%; BAZ2B block: inconclusive

Results for CC(=O)N1N=C(c2cccc([N+](=O)[O-])c2)OC1c1ccc(Br)cc1 (configuration not stated) ?
G9a block: 45µM*; Sfp PPTase inh: 13%; JMJD2A Tudor: inconclusive; HP1b binding inh: -11%; BAZ2B block: inconclusive

Results for O=C1NNC(c2ccccc2)=N/C1=C\c1ccco1 ?
Sfp PPTase inh: 35µM*; JMJD2A Tudor: inconclusive; HP1b binding inh: -12%; BAZ2B block: 71µM*

Results for CCOc1cc(/C=C2/C(=N)N3N=C(C)SC3=NC2=O)ccc1OS(=O)(=O)c1ccc(C)cc1 ?
G9a block: 2%; Sfp PPTase inh: 4%; JMJD2A Tudor: -22%; HP1b binding inh: 1%; BAZ2B block: 8%

What do the screens show for `Cn1c(=O)c(C(=O)CN2CCCc3ccccc32)c(N)n(Cc2ccccc2)c1=O`?
G9a block: inconclusive; Sfp PPTase inh: -18%; JMJD2A Tudor: inconclusive; HP1b binding inh: 1%; BAZ2B block: -61%

Results for CCC(C)NC(=O)NC(=O)CSc1nnc(-c2ccccc2F)n1C1CC1 (configuration not stated) ?
G9a block: 35µM*; Sfp PPTase inh: 5%; JMJD2A Tudor: -3%; HP1b binding inh: 44%; BAZ2B block: 3%

Results for Oc1cc(NCc2cccnc2)ccc1-c1nc2ccccc2o1 ?
G9a block: 26%[12.7 µM]; Sfp PPTase inh: 1%; JMJD2A Tudor: -1%; HP1b binding inh: 39%; BAZ2B block: -2%

What do the screens show for `COc1cc(/C=N/Nc2ccc(F)cc2F)cc(OC)c1OC`?
G9a block: 1.8µM*; Sfp PPTase inh: 6%; JMJD2A Tudor: -4%; HP1b binding inh: -3%; BAZ2B block: -35%

What do the screens show for `Cc1noc(C)c1C(=O)N1CCC[C@@]2(CCN(c3ccccc3)C2)C1`?
G9a block: -1%[12.7 µM]; Sfp PPTase inh: 6%

How did O=C1c2ccccc2C(=O)C1c1nccc2ccccc12 do in these assays?
G9a block: -3%[12.7 µM]; Sfp PPTase inh: 12%; JMJD2A Tudor: -30%; HP1b binding inh: 56%; BAZ2B block: 5%

Results for CC1CCN(CCCCOc2ccc(F)cc2)CC1 ?
G9a block: inconclusive; Sfp PPTase inh: -8%; JMJD2A Tudor: 3.2µM*; HP1b binding inh: inconclusive; BAZ2B block: inconclusive

What do the screens show for `O=C(Cc1cn2ccsc2n1)NCc1ccccc1`?
G9a block: -35%[59 µM]; Sfp PPTase inh: -15%; JMJD2A Tudor: -34%; HP1b binding inh: 32%; BAZ2B block: 79µM*

How did N#Cc1c(-c2cccs2)cc(C2CC2)nc1SCC(N)=O do in these assays?
G9a block: 9%[12.7 µM]; Sfp PPTase inh: -5%; JMJD2A Tudor: 0%; HP1b binding inh: 46%; BAZ2B block: 9%

How did COCc1nnc(NC(=O)CCCOc2ccccc2OC)s1 do in these assays?
G9a block: inconclusive; Sfp PPTase inh: -16%; JMJD2A Tudor: 50µM*; HP1b binding inh: -25%; BAZ2B block: -5%

What do the screens show for `Cc1cccc2sc(NC(=O)C3CCCN(S(=O)(=O)c4cccc5nonc45)C3)nc12` (configuration not stated)?
G9a block: inconclusive; Sfp PPTase inh: 16%; JMJD2A Tudor: -21%; HP1b binding inh: 9%; BAZ2B block: 2%

What do the screens show for `COc1ccc(CNc2ncnc3ccc(-c4cccc(C#N)c4)cc23)c(OC)c1`?
G9a block: 11%[0.501 µM]; Sfp PPTase inh: 19%

How did CCOc1ccccc1NC(=O)C(C)N(c1ccccc1)S(C)(=O)=O (configuration not stated) do in these assays?
G9a block: -10%[59 µM]; JMJD2A Tudor: 6%; HP1b binding inh: 15%; BAZ2B block: -1%

What do the screens show for `CCC(=O)NC(=S)Nc1ccc(NC(=O)c2cccnc2)cc1`?
G9a block: -16%; Sfp PPTase inh: 8%; JMJD2A Tudor: -8%; HP1b binding inh: 23%; BAZ2B block: inconclusive

How did Cc1ccc(NC(=O)COC(=O)CCc2nc3ccccc3c(=O)[nH]2)cc1Cl do in these assays?
G9a block: 35µM*; Sfp PPTase inh: 9%; JMJD2A Tudor: 13%; HP1b binding inh: 30%; BAZ2B block: -12%

How did Cc1ccc(CN2c3ccccc3-c3nc(SCC(=O)NCCc4ccccc4)ncc3S2(=O)=O)cc1 do in these assays?
G9a block: 6%[59 µM]; JMJD2A Tudor: -8%; HP1b binding inh: 17%; BAZ2B block: -4%
